From PubChem BioAssay (NCATS)
Records with an inconclusive call do not appear. Entries that show only a call come without a potency. Activity calls are given as the source filed them. Unless noted, calls follow the shape of the dose curve; as a rule, active = well fitted curve in the direction sought with a large enough effect; inconclusive = small, poorly fitted or top-dose-only effect, or another doubt; inactive = no such curve, though single readings can be large; an effect the other way counts as inactive or inconclusive.

How the values were obtained:
[1] = target: D(1A) dopamine receptor (Homo sapiens) (UniProt P21728); assay: HTS Assay for Allosteric Agonists of the Human D1 Dopamine Receptor: Primary Screen for Potentiators (AID 488982)
D(1A) dopamine receptor (Homo sapiens), sequence (P21728 whole entry, looked up): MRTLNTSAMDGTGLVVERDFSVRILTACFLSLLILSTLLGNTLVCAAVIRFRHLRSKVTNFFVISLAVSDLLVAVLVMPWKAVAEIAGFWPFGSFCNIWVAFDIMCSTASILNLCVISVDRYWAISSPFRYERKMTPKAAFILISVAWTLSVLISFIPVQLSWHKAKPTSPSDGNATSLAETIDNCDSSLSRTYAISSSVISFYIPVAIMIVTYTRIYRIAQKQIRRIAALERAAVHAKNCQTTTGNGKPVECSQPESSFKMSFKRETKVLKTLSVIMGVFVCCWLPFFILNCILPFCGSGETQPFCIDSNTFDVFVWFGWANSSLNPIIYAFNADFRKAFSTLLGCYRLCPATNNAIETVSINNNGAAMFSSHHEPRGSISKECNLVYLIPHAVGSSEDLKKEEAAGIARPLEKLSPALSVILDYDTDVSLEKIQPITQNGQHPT
Method in brief: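 Calcium flux in an inducible, force-coupled HEK293 Trex D1 line (overnight at 30 C): agonist mode is the 180 s kinetic read after compound; potentiator mode is the following 180 s read after dopamine at EC20.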

[2] = target: D(1A) dopamine receptor (Homo sapiens) (UniProt P21728); assay: HTS Assay for Allosteric Agonists of the Human D1 Dopamine Receptor: Primary Screen for Antagonists (AID 488983);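 also: calcium flux response to an EC80 dopamine challenge measured with no-wash dye; nearly all actives have a fitted effect of over 65% in size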; also: potency is read from the fitted curve at half-maximal effect
Method in brief: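 Calcium flux readout, no-wash dye, inducible HEK293 T-REx D1 line (force-coupled). Compound added after 10 s baseline, 180 s kinetic read; then dopamine at EC80, further 180 s read.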

[3] = target: ATP-dependent 6-phosphofructokinase (Trypanosoma brucei brucei) (UniProt O15648); assay: qHTS Assay to Find Inhibitors of T. brucei phosphofructokinase: hit validation (AID 492961);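 also: luminescence reports ADP formed as PFK phosphorylates fructose-6-phosphate with ATP; series mostly up to about 51 µM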
ATP-dependent 6-phosphofructokinase (Trypanosoma brucei brucei), sequence (O15648 whole entry, looked up): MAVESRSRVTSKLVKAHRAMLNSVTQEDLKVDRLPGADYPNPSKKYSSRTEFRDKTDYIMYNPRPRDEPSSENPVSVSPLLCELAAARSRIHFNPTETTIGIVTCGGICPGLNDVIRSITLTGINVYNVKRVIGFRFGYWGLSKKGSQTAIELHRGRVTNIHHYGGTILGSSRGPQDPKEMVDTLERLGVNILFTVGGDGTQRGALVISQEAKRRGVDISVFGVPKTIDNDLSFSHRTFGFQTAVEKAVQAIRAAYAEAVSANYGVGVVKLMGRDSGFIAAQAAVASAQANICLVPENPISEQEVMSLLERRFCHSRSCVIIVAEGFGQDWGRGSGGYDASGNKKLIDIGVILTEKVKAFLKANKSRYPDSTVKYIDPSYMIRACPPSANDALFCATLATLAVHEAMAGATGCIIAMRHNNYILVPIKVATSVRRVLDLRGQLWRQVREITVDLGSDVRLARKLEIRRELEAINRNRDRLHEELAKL
Method in brief: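 Measures ADP output of PFK (1.25 nM) at 0.1 mM ATP, 0.5 mM F6P, pH 8.0 TEA buffer with 5 mM MgCl2. No-enzyme wells define full inhibition; uninhibited enzyme wells define zero.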

[4] = Validation screen for small molecules that induce genotoxicity in human embryonic kidney (HEK293T) cells expressing luciferase-tagged ELG1 (AID 493106)
Method in brief: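 qHTS format; 2,000 HEK293T ELG1-luc cells/well; 23 nL compound via pin tool; 16 hr, 37 °C/5% CO2; ONE-Glo, 30 min RT; luminescence read.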

[5] = target: ATPase family AAA domain-containing protein 5 (Homo sapiens) (UniProt Q96QE3); assay: Validation screen for small molecules that inhibit ELG1-dependent DNA repair in human embryonic kidney (HEK293T) cells expressing luciferase-tagged ELG1 (AID 493107); also: nearly all actives have a fitted effect of over 70% in size; also: potency is read from the fitted curve at half-maximal effect
ATPase family AAA domain-containing protein 5 (Homo sapiens), sequence (Q96QE3 whole entry, looked up, the tested form may be a part): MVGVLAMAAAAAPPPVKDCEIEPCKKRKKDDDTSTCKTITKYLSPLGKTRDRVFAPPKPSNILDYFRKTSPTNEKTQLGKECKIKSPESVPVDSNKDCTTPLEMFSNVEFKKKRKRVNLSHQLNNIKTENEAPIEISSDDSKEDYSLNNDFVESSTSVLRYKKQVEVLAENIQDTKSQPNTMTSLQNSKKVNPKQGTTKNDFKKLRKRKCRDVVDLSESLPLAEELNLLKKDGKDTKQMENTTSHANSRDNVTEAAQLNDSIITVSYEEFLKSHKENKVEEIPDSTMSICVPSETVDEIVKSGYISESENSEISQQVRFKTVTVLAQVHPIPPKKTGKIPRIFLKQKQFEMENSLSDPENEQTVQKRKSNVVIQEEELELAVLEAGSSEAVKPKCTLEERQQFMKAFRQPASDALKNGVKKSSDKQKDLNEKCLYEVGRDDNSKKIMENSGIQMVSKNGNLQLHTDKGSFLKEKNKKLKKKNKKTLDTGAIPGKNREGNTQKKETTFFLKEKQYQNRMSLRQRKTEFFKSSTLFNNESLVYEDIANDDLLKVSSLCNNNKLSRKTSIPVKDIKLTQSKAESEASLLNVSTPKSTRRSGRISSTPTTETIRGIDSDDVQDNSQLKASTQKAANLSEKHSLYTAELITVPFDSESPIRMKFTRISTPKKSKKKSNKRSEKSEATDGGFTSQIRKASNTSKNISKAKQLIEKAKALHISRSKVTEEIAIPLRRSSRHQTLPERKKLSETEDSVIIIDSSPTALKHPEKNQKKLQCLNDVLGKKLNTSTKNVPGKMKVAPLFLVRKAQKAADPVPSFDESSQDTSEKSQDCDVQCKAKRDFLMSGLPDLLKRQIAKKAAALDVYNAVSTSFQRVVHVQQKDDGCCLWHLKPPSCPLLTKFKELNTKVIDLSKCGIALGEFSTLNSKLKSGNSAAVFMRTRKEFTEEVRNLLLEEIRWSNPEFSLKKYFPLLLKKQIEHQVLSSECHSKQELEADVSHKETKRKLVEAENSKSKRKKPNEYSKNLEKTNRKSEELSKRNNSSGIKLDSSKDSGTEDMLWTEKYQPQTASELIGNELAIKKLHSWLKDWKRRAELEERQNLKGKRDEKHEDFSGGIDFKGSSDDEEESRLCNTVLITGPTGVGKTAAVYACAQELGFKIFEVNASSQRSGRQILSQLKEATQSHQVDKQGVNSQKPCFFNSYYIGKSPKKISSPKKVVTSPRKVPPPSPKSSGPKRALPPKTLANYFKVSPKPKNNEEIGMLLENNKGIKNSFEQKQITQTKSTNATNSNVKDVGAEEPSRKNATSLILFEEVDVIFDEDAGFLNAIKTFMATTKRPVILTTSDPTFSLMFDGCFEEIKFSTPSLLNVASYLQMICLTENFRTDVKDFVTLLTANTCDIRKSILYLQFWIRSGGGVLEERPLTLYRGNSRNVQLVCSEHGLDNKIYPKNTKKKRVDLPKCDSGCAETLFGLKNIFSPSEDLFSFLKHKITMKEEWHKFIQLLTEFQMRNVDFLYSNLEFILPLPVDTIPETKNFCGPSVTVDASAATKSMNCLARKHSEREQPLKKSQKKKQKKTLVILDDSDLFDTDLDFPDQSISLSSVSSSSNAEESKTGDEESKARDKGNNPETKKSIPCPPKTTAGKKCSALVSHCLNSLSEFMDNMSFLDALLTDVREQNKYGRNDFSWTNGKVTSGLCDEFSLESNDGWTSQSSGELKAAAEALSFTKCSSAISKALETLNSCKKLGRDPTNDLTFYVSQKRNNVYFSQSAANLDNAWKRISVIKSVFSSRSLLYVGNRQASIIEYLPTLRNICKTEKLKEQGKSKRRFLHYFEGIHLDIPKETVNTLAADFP
Method in brief: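 ELG1-luciferase HEK293T reporter; 5-fluorouridine + compound/DMSO, 16 hr, 37 °C, 5% CO2; ONE-Glo 30 min RT; luminescence read, qHTS format.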

[6] = Nrf2 qHTS screen for inhibitors: Validation (AID 493153; active = well fitted inhibition curve with a large enough effect in the main read-out, with a control signal flat, not every such curve was filed as active); settings: Potency: luciferase luminescence; viability change: measured here: cytotoxicity max response
Method in brief: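 Concentration-response test in A549 ARE_Fluc reporter cells (5% FBS OPTI-MEM), compound exposure 18-24 h at 37°C, 5% CO2. Cell viability measured first by CellTiter-Fluor fluorescence; ARE-driven luciferase luminescence then measured as Nrf2 activity.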

[7] = qHTS for Inhibitors of Cell Surface uPA Generation: Validation Assay (AID 493164);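 also: RAW 264.7 macrophage cells exposed to compound for 18 h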
Method in brief: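 Compounds are titrated over seven points (2.45 nM–38.3 uM final) onto pre-plated RAW 264.7 cells and incubated for 18 h. Retained intracellular ATP, measured with ATP-Lite, indicates blocked lethal factor entry.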

[8] = target: Thyrotropin-releasing hormone receptor (Homo sapiens) (UniProt P34981); assay: qHTS for Small Molecule Agonists and Allosteric Enhancers of Human TRH Receptor: Validation Screen for Agonists (AID 493127;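 active = calcium activation more than 3 SD above the typical response in the agonist read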;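 also: intracellular calcium rise by fluo-8 fluorescence before TRH EC20 addition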); settings: TRH receptor agonist cell assay; at 2 µM; stronger effect = higher value
Thyrotropin-releasing hormone receptor (Homo sapiens), sequence (P34981 whole entry, looked up): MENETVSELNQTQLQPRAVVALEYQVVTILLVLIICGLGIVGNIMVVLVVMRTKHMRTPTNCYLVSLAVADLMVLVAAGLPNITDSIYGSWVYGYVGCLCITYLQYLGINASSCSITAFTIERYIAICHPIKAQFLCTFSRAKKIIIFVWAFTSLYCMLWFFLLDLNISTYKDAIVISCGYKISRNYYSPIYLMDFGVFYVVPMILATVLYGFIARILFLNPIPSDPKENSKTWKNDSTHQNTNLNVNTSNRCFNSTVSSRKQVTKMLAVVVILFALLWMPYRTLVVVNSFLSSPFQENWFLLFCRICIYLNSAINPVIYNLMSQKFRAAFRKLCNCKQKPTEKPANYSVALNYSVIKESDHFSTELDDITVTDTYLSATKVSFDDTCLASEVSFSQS
Method in brief: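 Read-out: intracellular calcium release measured kinetically by FDSS (fluo-8, ex 480/em 530 nm), 1 reading/s after a 10-cycle baseline. TRHR cells, 2000/well, cultured 18 h at 33.5C, dye-loaded at room temp. Compound-evoked positive calcium signal flags agonists.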

[9] = target: Galactokinase (Homo sapiens) (UniProt P51570); assay: qHTS Validation Assay for Inhibitors of Human Galactokinase (GALK) (AID 493189)
Galactokinase (Homo sapiens), sequence (P51570 whole entry, looked up): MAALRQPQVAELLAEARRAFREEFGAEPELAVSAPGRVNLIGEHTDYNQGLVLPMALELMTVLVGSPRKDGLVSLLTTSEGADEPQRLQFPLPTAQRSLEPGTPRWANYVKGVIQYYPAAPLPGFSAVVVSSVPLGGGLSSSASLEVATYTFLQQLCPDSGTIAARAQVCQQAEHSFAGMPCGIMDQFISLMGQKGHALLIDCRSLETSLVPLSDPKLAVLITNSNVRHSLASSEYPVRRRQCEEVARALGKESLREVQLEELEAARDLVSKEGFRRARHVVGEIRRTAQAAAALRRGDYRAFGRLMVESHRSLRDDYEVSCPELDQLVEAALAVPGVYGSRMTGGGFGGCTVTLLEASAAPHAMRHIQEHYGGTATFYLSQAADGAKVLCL
Method in brief: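 Luminescence from leftover ATP (Kinase-Glo Plus, 10 min) served as read-out after a 1 h room-temperature reaction of 5 nM GALK, 100 uM galactose and 35 uM ATP at pH8.0.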

## CC1OC1P(=O)(O)O (centres undefined)
[1]
  Potency: inactive
[2]
  Potency: inactive
[3]
  outcome: inactive
[4]
  Potency: inactive
[5]
  Potency: inactive
[6]
  Potency: inactive
  viability change: 11.8%
[7]
  outcome: inactive

## N=c1ccn2c(n1)O[C@H]1[C@H](O)[C@@H](CO)O[C@H]12
[1]
  Potency: inactive
[2]
  Potency: inactive
[3]
  outcome: inactive
[4]
  Potency: inactive
[5]
  Potency: inactive
[7]
  outcome: inactive

## Cc1cc(NC2CCCCC2)nc(-n2nc(C)cc2C)n1
[1]
  Potency: inactive
[2]
  Potency: inactive
[4]
  Potency: inactive
[5]
  Potency: 14.6 µM (active)
[6]
  Potency: inactive
  viability change: -6.43%
[7]
  outcome: inactive

## Oc1ccc(C2CNCc3sccc32)cc1O (centres undefined)
[1]
  Potency: inactive
[2]
  Potency: 0.199 µM (active)
[4]
  Potency: inactive
[5]
  Potency: inactive
[8]
  activation: 1.75% (inactive)
[6]
  Potency: inactive
  viability change: -11.4%
[7]
  outcome: inactive
[9]
  Potency: inactive

## COc1cc2c(CCNC(C)=O)c[nH]c2cc1Cl
[1]
  Potency: inactive
[2]
  Potency: inactive
[4]
  Potency: inactive
[5]
  Potency: inactive
[8]
  activation: 0.375% (inactive)
[6]
  Potency: inactive
  viability change: 2.33%
[7]
  outcome: inactive
[9]
  Potency: inactive

## NCCSSCCN
[1]
  Potency: inactive
[2]
  Potency: inactive
[4]
  Potency: inactive
[5]
  Potency: inactive
[8]
  activation: -0.375% (inactive)
[6]
  Potency: inactive
  viability change: -6.08%
[7]
  outcome: inactive
[9]
  Potency: inactive

## OCC1O[C@H]([S-])[C@H](O)[C@@H](O)[C@@H]1O.[Au+] (some centres undefined)
[1]
  Potency: inactive
[2]
  Potency: inactive
[4]
  Potency: inactive
[5]
  Potency: inactive
[6]
  Potency: inactive
  viability change: -19.1%
[7]
  outcome: inactive

## CN1[C@@H](CC(=O)c2ccccc2)CCC[C@H]1C[C@H](O)c1ccccc1
[1]
  Potency: inactive
[2]
  Potency: inactive
[3]
  outcome: inactive
[4]
  Potency: inactive
[5]
  Potency: inactive
[8]
  activation: 0.5% (inactive)
[6]
  Potency: inactive
  viability change: -11%
[7]
  outcome: inactive
[9]
  Potency: inactive

## CSc1ccccc1N1CCN(CCCCCC(=O)NC2CCCc3ccccc32)CC1 (centres undefined)
[1]
  Potency: inactive
[2]
  Potency: 2 µM (active)
[4]
  Potency: inactive

## OCC1O[C@H](O)C(Cl)C(O)C1O (some centres undefined)
[1]
  Potency: inactive
[2]
  Potency: inactive
[4]
  Potency: inactive
[5]
  Potency: inactive
[8]
  activation: 0.688% (inactive)
[6]
  Potency: inactive
  viability change: 4.21%
[7]
  outcome: inactive
[9]
  Potency: inactive

## O=C(O)CC1CC(c2ccccc2)=NO1 (centres undefined)
[1]
  Potency: inactive
[2]
  Potency: inactive
[4]
  Potency: inactive
[5]
  Potency: inactive
[6]
  Potency: inactive
  viability change: 12.6%
[7]
  outcome: inactive

## CC(COc1ccc(/C=C/c2ccccc2)cc1)[N+](C)(C)C (centres undefined)
[1]
  Potency: inactive
[2]
  Potency: inactive
[4]
  Potency: inactive
[5]
  Potency: inactive
[8]
  activation: 0.125% (inactive)
[7]
  outcome: inactive
[9]
  Potency: inactive

## CC(C)NC[C@H](O)COc1cccc2[nH]ccc12
[1]
  Potency: inactive
[2]
  Potency: inactive
[4]
  Potency: inactive
[5]
  Potency: inactive
[8]
  activation: 1.12% (inactive)
[6]
  Potency: inactive
  viability change: -1.79%
[7]
  outcome: inactive
[9]
  Potency: inactive

## CC1(C)CCC=[N+]1[O-]
[1]
  Potency: inactive
[2]
  Potency: inactive
[4]
  Potency: inactive
[5]
  Potency: inactive
[8]
  activation: 1.19% (inactive)
[6]
  Potency: inactive
  viability change: -0.162%
[7]
  outcome: inactive
[9]
  Potency: inactive

## c1ccc(-c2ccccn2)nc1
[1]
  Potency: inactive
[2]
  Potency: inactive
[4]
  Potency: inactive
[5]
  Potency: inactive
[8]
  activation: 0% (inactive)
[6]
  Potency: inactive
  viability change: -0.658%
[7]
  outcome: inactive
[9]
  Potency: inactive

## CN(C)C(N)=NCCC[C@H](N)C(=O)O
[1]
  Potency: inactive
[2]
  Potency: inactive
[4]
  Potency: inactive
[5]
  Potency: inactive
[8]
  activation: 0.188% (inactive)
[6]
  Potency: inactive
  viability change: -5.79%
[7]
  outcome: inactive
[9]
  Potency: inactive

## O=C(O)[C@@H]1C[C@@H](C(=O)O)N1
[1]
  Potency: inactive
[2]
  Potency: inactive
[4]
  Potency: inactive
[8]
  activation: 1.06% (inactive)
[6]
  Potency: inactive
  viability change: 2.33%
[7]
  outcome: inactive
[9]
  Potency: inactive

## COc1ccccc1N1CCN(CCCCNS(=O)(=O)c2cccc3c(N(C)C)cccc23)CC1
[1]
  Potency: inactive
[2]
  Potency: 2 µM (active)
[4]
  Potency: inactive
[8]
  activation: -3.25% (inactive)
[7]
  outcome: inactive
[9]
  Potency: inactive

## CC(N)C(=O)OC(C)(C)Cc1ccc(Cl)cc1 (centres undefined)
[1]
  Potency: inactive
[2]
  Potency: inactive
[4]
  Potency: inactive
[5]
  Potency: inactive
[6]
  Potency: inactive
  viability change: 7.67%
[7]
  outcome: inactive

## COc1cc(C(O)CO)ccc1OS(=O)(=O)O (centres undefined)
[1]
  Potency: inactive
[2]
  Potency: inactive
[5]
  Potency: inactive
[8]
  activation: -2.69% (inactive)
[6]
  Potency: inactive
  viability change: -9.03%
[7]
  outcome: inactive
[9]
  Potency: inactive

## C=CC(C)=C[C@@]1(C)SC(=O)C(C)=C1O
[1]
  Potency: inactive
[2]
  Potency: inactive
[4]
  Potency: inactive
[5]
  Potency: inactive
[6]
  Potency: inactive
  viability change: 1.42%
[7]
  outcome: inactive

## S=C(S)OC1CC2CC1C1CCCC21 (centres undefined)
[1]
  Potency: inactive
[2]
  Potency: inactive
[4]
  Potency: inactive
[8]
  activation: 0.125% (inactive)
[6]
  Potency: inactive
  viability change: 5.78%
[7]
  outcome: inactive
[9]
  Potency: inactive

## CCCCCCCCc1ccc(-c2ccc(C(=O)O)cc2)cc1
[1]
  Potency: inactive
[2]
  Potency: inactive
[4]
  Potency: inactive
[5]
  Potency: inactive
[7]
  outcome: inactive

## N#C/C(=C\c1ccc(O)c(O)c1)C(=O)NCc1ccccc1
[1]
  Potency: inactive
[2]
  Potency: inactive
[5]
  Potency: inactive
[8]
  activation: 1.31% (inactive)
[6]
  Potency: inactive
  viability change: -19.8%
[7]
  outcome: inactive
[9]
  Potency: inactive
